Tested on: T1, RSK3(Kin.Dom.2-C-terminal)
T1 construct: gene RPS6KA2
Details: concentration: 1 μM, replicates: in singlicate; n = 1
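Further: KINOMEscan kinase panel screen.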

SMILES | %Inh
COc1cc(Nc2nccc(N3CCC(NC(=O)Nc4cccc(C(C)=O)c4)C3)n2)cc(OC)c1OC (stereo not shown) [GSK1379753] | 0%
CCn1c(-c2nonc2N)nc2c(C#CC(C)(C)O)ncc(OCCCCN)c21.O=C(O)C(F)(F)F.O=C(O)C(F)(F)F [GSK507274] | 6%
COc1cc(Nc2nccc(-c3c(-c4cccc(NC(=O)c5c(F)cccc5F)c4)nn4ncccc34)n2)cc(OC)c1OC [GSK327238] | 0%
O=C(Nc1n[nH]c2nc(-c3ccc(O)cc3)ccc12)C1CC1 [SB-710363] | 0%
O=c1[nH]cc(-c2ccc(N3CCOCC3)cc2)c2sc(-c3cn[nH]c3)cc12 [GSK2276055] | 22%
O=C(Nc1cccc(-c2nn3ccccc3c2-c2ccnc(Nc3cccc(F)c3)n2)c1)c1c(F)ccc(F)c1Cl [GSK357952] | 0%
CC(C)c1nc(-c2cccc(NS(=O)(=O)c3c(F)cccc3F)c2F)c(-c2ccnc(Nc3ccc(N4CCOCC4)nc3)n2)s1 [GSK2008607] | 0%
CC(=O)N1CCN(c2ccc(Nc3nccc(-c4sc(C(C)C)nc4-c4cccc(NS(=O)(=O)c5cccc(Cl)c5)c4)n3)cn2)CC1 [GSK1660437] | 0%
O=C(Nc1cccc(-c2nn3ncccc3c2-c2ccnc(Nc3ccccc3)n2)c1)c1c(F)cccc1F [GSK198271] | 17%
Cl.c1ccc(-c2ccc3c(Nc4ccc5[nH]ncc5c4)ccnc3c2)nc1 [GW440137] | 0%
Cn1cc(-c2[nH]c3cc(NC(=O)[C@H](N)C4CCCCC4)cc4c3c2C=NNC4=O)cn1 | 5%
CNC(=O)c1ccccc1Nc1nc(Nc2ccc(N3CCOCC3)cc2)ncc1Cl.Cl [GSK1576028] | 25%
c1ccc(-c2cnc3nccnn23)cc1 [AH20685] | 0%
CN(C)S(=O)(=O)c1cc(-c2ccc3nccc(-c4cccc(S(N)(=O)=O)c4)c3c2)cnc1N [GSK1669921] | 28%
COc1cccc(NC(=O)NC2CCN(c3ccnc(Nc4cc(OC)c(OC)c(OC)c4)n3)C2)c1 (stereo not shown) [GSK1379763] | 0%
C[C@@H](Oc1cc(-n2cnc3cc(-c4ccnc(NCCS(C)(=O)=O)c4)ccc32)sc1C(N)=O)c1ccccc1Cl [GSK907232] | 0%

SMILES | %Inh
Fc1ccc(-c2ncn(C3CCNCC3)c2-c2ccnc(Oc3ccc(-c4ccccc4)cc3)n2)cc1 [SB-245391] | 0%
COc1cccc(C(=O)Nc2cccc(Oc3ccc4nc(NC(=O)C5CC5)cn4n3)c2)c1 | 1%
Nc1ncc(-c2cccnc2)c2scc(-c3ccc4c(c3)CCN4C(=O)Cc3ccccc3)c12 [GSK683281] | 0%
Cc1occc1-c1ncc(OC[C@@H](N)Cc2c[nH]c3ccccc23)cc1-c1ccc2[nH]nc(C)c2c1.O=C(O)C(F)(F)F [GSK682037] | 0%
Nc1n[nH]c2cnc(-c3ccccc3)cc12 [SB-642124] | 3%
Cc1ccc(S(=O)(=O)Nc2ccc(Nc3nccc(Nc4cccc5[nH]ncc45)n3)cc2)cc1 [GSK581271] | 0%
c1ccc(-c2n[nH]cc2Nc2ccnc3ccccc23)nc1 [GW694077] | 30%
COc1ccc(Nc2nccc(NCCNC(=O)c3cc4ccccc4s3)n2)cc1 [GSK1379896] | 0%
Cc1ccc(F)c(C(=O)Nc2cccc(-c3nn4ccccc4c3-c3ccnc(Nc4cccc(F)c4)n3)c2)c1F [GSK361061] | 7%
CC(C)(C)c1ccc2nccc(Nc3cccc(O)c3)c2c1 [GW856795] | 30%
COc1cc(Nc2ncc3c(C)nc(-c4cc5ccccc5[nH]4)n3n2)cc(OC)c1OC [GW869516] | 0%
COC(=O)Nc1nc2ccc(Oc3ccc(NC(=O)Nc4cc(C(F)(F)F)ccc4F)cc3)cc2n1C.Cl [GW692089] | 0%
CCCCc1nn2ncccc2c1-c1ccnc(Nc2ccc(N3CCN(C)CC3)cc2)n1 [GW684941] | 0%
O=C(O)C(F)(F)F.O=C(O)C(F)(F)F.O=c1[nH]ccc2nc(N[C@@H]3CCCNC3)nc(Nc3ccc(S(=O)(=O)N4CCOCC4)cc3)c12 [GSK2177277] | 90.2%
Cl.Cl.NCC(C(=O)Nc1cc(Br)c(-c2ccnc3[nH]ccc23)s1)c1ccccc1 (stereo not shown) [GSK1269851] | 3%
